Data taken from PubChem BioAssay (NCATS).
Where “and” joins values, the source holds several entries; their conditions need not be identical. Equal entries are not always repeated. Results filed as inconclusive are left out. Where a structure was tested more than once in an assay, its records may differ in their call. Calls of active or inactive are those of the source. Unless noted, calls come from the whole dose curve; as a rule, active = well fitted curve in the direction sought with a large enough effect; inconclusive = small, poorly fitted or top-dose-only effect, or another doubt; inactive = no such curve, though single readings can be large; an effect the other way counts as inactive or inconclusive. Peptide text beside a SMILES is read from it.

Tests used:
[1] = molecular target: Rap guanine nucleotide exchange factor 3 (Homo sapiens) (UniProt O95398); assay: Confirmatory qHTS for antagonist of cAMP-regulated guanine nucleotide exchange factor 3 (EPAC1) (AID 1645880);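 note: plate controls were DMSO only for no effect and full effect of the ATA control for full effect; nearly all actives have a fitted effect of over 55% in size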
Chain of Rap guanine nucleotide exchange factor 3 (Homo sapiens) (O95398 whole entry, looked up): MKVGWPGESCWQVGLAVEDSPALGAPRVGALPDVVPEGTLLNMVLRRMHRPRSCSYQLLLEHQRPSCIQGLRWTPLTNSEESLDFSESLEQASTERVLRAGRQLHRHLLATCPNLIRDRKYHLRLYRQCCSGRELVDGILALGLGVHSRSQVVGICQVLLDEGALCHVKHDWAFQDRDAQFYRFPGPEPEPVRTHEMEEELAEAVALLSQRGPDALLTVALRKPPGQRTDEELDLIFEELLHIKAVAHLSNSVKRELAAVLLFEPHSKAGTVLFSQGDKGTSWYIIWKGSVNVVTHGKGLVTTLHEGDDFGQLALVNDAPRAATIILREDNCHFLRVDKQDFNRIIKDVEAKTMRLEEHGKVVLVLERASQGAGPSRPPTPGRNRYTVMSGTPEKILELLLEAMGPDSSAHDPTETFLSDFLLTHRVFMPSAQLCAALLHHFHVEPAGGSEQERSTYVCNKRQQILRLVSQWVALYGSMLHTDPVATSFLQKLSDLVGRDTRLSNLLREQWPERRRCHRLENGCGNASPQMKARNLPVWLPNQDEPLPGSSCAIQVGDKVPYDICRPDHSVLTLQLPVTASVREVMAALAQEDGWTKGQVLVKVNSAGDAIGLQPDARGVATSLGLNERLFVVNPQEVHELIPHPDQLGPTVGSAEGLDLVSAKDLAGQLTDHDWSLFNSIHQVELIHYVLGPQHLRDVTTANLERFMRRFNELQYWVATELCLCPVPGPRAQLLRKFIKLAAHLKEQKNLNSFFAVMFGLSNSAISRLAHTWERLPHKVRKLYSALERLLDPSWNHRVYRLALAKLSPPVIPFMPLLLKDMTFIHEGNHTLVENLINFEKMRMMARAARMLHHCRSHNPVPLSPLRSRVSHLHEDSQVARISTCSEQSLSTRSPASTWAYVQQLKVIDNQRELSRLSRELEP
Outline: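 Released BODIPY-GDP fluoresces less than Rap1-bound BODIPY-GDP; the signal is followed at 480/540 nm at 5-min intervals over 30 min, after 5 min at room temperature. Reactions contain 100 nM EPAC1, 250 nM RAP1B-BODIPY-GDP and 50 uM GDP; results are normalized to ATA and DMSO.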

[2] = molecular target: Rap guanine nucleotide exchange factor 3 (Homo sapiens) (UniProt O95398); assay: Confirmatory qHTS for agonist of cAMP-regulated guanine nucleotide exchange factor 3 (EPAC1) (AID 1645881);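 note: EPAC1 catalysed release of BODIPY-GDP from Rap1B seen as fluorescence loss; 100% = effect of cAMP agonist control; nearly all actives have a fitted effect of over 75% in size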
[3] = molecular target: Rap guanine nucleotide exchange factor 4 (Homo sapiens) (UniProt Q8WZA2); assay: Confirmatory qHTS for agonist of cAMP-regulated guanine nucleotide exchange factor 4 (EPAC2) (AID 1645884);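 note: nucleotide exchange releases bodipy-GDP from Rap1 and this lowers its fluorescence; % is set by controls: 0 for no effect and ±100 for the full control effect; nearly all actives have a fitted effect of over 65% in size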
Chain of Rap guanine nucleotide exchange factor 4 (Homo sapiens) (Q8WZA2 whole entry, looked up): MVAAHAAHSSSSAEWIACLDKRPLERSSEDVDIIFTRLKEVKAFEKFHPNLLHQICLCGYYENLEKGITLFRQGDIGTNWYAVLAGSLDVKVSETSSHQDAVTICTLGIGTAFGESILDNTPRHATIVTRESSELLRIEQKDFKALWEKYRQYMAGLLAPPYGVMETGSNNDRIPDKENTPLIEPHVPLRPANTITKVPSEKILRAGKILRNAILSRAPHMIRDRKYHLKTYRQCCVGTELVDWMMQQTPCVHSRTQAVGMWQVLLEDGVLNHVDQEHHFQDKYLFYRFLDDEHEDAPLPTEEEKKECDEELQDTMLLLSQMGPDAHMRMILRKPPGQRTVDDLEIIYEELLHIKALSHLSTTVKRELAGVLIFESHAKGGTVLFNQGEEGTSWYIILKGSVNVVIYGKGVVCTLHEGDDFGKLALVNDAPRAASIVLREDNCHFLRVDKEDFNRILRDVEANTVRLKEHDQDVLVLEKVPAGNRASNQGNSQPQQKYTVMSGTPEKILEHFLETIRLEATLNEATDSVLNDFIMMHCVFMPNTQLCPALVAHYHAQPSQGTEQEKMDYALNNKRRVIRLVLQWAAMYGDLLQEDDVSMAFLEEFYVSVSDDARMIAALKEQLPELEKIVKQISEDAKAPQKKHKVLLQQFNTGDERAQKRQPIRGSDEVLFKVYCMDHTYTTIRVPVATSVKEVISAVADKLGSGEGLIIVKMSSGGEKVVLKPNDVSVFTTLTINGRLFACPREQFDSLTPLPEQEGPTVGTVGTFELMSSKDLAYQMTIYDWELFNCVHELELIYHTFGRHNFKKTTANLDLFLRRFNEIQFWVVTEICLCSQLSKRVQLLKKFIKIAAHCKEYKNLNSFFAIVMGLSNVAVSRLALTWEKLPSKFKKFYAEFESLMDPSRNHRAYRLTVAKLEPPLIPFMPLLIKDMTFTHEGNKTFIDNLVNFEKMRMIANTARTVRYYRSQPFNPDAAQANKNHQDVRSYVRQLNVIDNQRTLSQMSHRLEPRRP

[4] = Primary qHTS for small molecule stabilizers of the endoplasmic reticulum resident proteome: Secreted ER Calcium Modulated Protein (SERCaMP) assay (AID 1508630); note: % is set by controls: 0 for no effect and ±100 for the full control effect
Outline: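 The SH-SY5Y reporter protocol was run at 3 concentrations up to 38.3 uM (primary) or 11 concentrations (follow-up): 16 h compound, 100 nM thapsigargin for 4 h, then extracellular luciferase luminescence.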

[5] = A High-Content qHTS Against Drug Library for the Identification of Small Molecules that Inhibit DYT1 Early Onset Primary Dystonia-Associated Cell Pathology (AID 1645839; calls by dose curve)
Outline: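 High-content imaging quantified EGFP-TorsinA mislocalization in HEK293-derived cells inducibly expressing DYT1 mutant torsinA, after 48 h exposure to compound given together with tetracycline induction. Cell count served as a toxicity channel alongside %pathology.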

[6] = molecular target: Cytochrome P450 2D6 (Homo sapiens) (UniProt P10635); assay: Cytochrome P450 family 2 subfamily D member 6 (CYP2D6) small molecule antagonists: luciferase biochemical (cell-free) qHTS assay (AID 1645840; active = well fitted curve in the direction sought with a large enough effect in the repeat runs; an effect the other way counts as inactive or inconclusive; note: nearly all actives have a fitted effect of over 55% in size; note: potency is the fitted concentration of half-maximal effect; for activity change, negative = inhibition: % is set by controls: 0 for no effect and ±100 for the full control effect)
Chain of Cytochrome P450 2D6 (Homo sapiens) (P10635 whole entry, looked up): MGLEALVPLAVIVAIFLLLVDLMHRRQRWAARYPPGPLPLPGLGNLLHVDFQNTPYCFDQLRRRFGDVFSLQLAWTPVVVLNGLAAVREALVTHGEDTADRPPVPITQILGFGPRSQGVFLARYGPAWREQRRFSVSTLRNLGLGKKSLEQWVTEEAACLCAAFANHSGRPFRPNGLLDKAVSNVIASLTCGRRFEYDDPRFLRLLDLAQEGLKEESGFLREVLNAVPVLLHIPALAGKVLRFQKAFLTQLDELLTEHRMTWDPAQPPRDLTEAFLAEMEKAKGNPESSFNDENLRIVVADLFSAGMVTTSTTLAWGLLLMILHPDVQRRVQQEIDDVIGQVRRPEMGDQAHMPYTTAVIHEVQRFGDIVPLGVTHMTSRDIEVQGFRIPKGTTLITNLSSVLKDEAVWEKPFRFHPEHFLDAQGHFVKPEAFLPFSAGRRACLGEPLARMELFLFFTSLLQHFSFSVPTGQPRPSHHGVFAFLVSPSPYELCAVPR
Outline: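 P450-Glo CYP2D6 system: proluciferin substrate converted by enzyme to luciferin, read by luminescence proportional to activity. Enzyme-substrate mix with compound 10 min at room temperature, then NADPH regeneration 1 h before detection reagent.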

[7] = molecular target: Cytochrome P450 2C9 (Homo sapiens) (UniProt P11712); assay: Cytochrome P450 family 2 subfamily C member 9 (CYP2C9) small molecule antagonists: luciferase biochemical (cell-free) qHTS assay (AID 1645842; active = well fitted curve in the direction sought with a large enough effect in the repeat runs; an effect the other way counts as inactive or inconclusive; note: nearly all actives have a fitted effect of over 55% in size; note: potency is the fitted concentration of half-maximal effect; for activity change, negative = inhibition: % is set by controls: 0 for no effect and ±100 for the full control effect)
Chain of Cytochrome P450 2C9 (Homo sapiens) (P11712 whole entry, looked up): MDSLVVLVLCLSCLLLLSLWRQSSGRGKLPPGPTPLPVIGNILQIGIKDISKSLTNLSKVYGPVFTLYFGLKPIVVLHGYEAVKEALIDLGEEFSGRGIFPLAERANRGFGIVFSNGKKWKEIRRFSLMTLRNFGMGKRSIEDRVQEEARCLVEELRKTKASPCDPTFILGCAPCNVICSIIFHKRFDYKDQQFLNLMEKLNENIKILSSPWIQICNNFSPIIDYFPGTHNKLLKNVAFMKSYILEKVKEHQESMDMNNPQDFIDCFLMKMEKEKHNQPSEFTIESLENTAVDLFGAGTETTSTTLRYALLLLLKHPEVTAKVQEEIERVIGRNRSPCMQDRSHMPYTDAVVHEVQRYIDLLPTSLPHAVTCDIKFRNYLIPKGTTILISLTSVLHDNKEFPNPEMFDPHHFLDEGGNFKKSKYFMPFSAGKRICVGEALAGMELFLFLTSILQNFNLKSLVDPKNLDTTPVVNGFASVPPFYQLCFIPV
Outline: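 P450-Glo CYP2C9 system: proluciferin substrate with enzyme in mix containing 0.4% BSA, 10 min at room temperature, then NADPH regeneration solution added and incubated 1 h at 37C. Detection reagent stopped reaction; luminescence read after 20 min as RLU.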

[8] = Primary qHTS for inhibitors of nuclear receptor binding SET domain protein 2 (NSD2) in an isogenic RCH-ACV NSD2 p.E1099K mutant (9B) (AID 1645876); note: nearly all actives have a fitted effect of over 70% in size; note: potency is the fitted concentration of half-maximal effect
[9] = Primary qHTS for inhibitors of nuclear receptor binding SET domain protein 2 (NSD2) in an RCH-ACV wild type WT cells (2C) (AID 1645877); note: nearly all actives have a fitted effect of over 70% in size; note: potency is the fitted concentration of half-maximal effect
Papain (Carica papaya) = Papain (Carica papaya) (UniProt P00784); assay: Primary qHTS assay for inhibitors of the protease papain (AID 1645873);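 note: papain turnover of Z-FR-AMC read as the AMC fluorescence gain over 10 min; % is set by controls: 0 for no effect and ±100 for the full control effect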
Chain of Papain (Carica papaya) (P00784 whole entry, looked up): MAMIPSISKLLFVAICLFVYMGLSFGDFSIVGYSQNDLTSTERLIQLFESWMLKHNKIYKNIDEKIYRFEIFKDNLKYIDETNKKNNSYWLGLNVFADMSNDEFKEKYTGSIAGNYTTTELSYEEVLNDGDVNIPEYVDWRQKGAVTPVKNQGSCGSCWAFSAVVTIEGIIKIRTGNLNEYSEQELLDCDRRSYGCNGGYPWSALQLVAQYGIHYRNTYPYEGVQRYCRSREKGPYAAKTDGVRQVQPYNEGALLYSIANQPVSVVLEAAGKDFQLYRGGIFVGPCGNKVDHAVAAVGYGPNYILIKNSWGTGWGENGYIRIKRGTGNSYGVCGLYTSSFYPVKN

[10] = molecular target: Catechol O-methyltransferase (Homo sapiens) (UniProt P21964); assay: Confirmatory Screen for Target Class Profiling of Small Molecule Inhibitors of Methyltransferases (AID 1745852); settings: MTase-Glo luminescence, SAH detection, recombinant enzyme, stronger effect = lower value; measured here: COMT max response unless noted
Chain of Catechol O-methyltransferase (Homo sapiens) (P21964 whole entry, looked up): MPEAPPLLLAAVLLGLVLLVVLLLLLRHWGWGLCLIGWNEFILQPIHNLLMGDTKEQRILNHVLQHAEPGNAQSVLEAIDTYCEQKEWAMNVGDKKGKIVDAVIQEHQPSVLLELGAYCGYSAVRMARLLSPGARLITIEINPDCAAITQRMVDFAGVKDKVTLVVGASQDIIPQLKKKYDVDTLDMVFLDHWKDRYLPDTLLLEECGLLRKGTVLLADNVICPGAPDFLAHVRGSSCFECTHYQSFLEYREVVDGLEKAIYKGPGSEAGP

[11] = molecular target: Guanidinoacetate N-methyltransferase (Homo sapiens) (UniProt Q14353); assay: as above; settings: MTase-Glo luminescence, SAH detection, recombinant enzyme; activity change, negative = inhibition: at 57.3 µM (top of the series)
[12] = molecular target: Nicotinamide N-methyltransferase (Homo sapiens) (UniProt P40261); assay: as above; settings: MTase-Glo luminescence, SAH detection, recombinant enzyme, stronger effect = lower value; measured here: NNMT max response unless noted
Chain of Nicotinamide N-methyltransferase (Homo sapiens) (P40261 whole entry, looked up): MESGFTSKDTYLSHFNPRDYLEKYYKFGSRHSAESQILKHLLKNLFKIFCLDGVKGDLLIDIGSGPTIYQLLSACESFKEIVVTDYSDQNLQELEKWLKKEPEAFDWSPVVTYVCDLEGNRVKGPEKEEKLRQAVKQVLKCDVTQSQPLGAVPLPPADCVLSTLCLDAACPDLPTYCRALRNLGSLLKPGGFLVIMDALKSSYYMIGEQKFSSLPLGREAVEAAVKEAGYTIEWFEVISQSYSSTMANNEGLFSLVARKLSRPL

COC(=O)C1=C(C)NC(C)=C(C(=O)OCCCN2CCC(c3ccccc3)(c3ccccc3)CC2)C1c1cccc([N+](=O)[O-])c1 (centres undefined)
inactive: Potency [1] | outcome [2] | outcome [3]

O=C(O)CCNC(=O)c1ccc(N=Nc2ccc(O)c(C(=O)O)c2)cc1
inactive: Potency [4] | Potency [5] | Potency [6] | Potency [7] | Potency [8] | Potency [9]

CCOC(=O)c1c(C)n(C)c2ccc(O)cc12
inactive: Potency [4] | Potency [5] | Potency [7] | Potency [8] | Potency [9]

CN(C)C(=O)COC(=O)Cc1ccc(OC(=O)c2ccc(N=C(N)N)cc2)cc1
inactive: Potency [4] | Potency [5] | Potency [6] | Potency [7] | Potency [8] | Potency [9]

Nc1cc(C(Cl)=C(Cl)Cl)c(S(N)(=O)=O)cc1S(N)(=O)=O
inactive: Potency [4] | Potency [5] | Potency [6] | Potency [8] | Potency [9]

CCN(CCO)CCCC(C)Nc1ccnc2cc(Cl)ccc12 (centres undefined)
inactive: Potency [4] | % pathology change, negative = correction [5] -8.74% [at 4.63 µM] | activity change, negative = viability loss [8] 1.42% [at 4.96 µM] and 7.11% [at 4.96 µM] | outcome [9] inactive [at 4.96 µM]

Cc1nccn1CC1CCc2c(c3ccccc3n2C)C1=O (centres undefined)
inactive: Potency [4] | Potency [5] | Potency [7] | Potency [8] | Potency [9]
active: Potency [6] 11 µM and 13.5 µM

COc1cc2nc(N3CCN(C(=O)C4CCCO4)CC3)nc(N)c2cc1OC (centres undefined)
inactive: Potency [4] | Potency [5] | Potency [7]
active: Potency [8] 11.9 µM

O=C(c1ccccc1)c1ccc2n1CCC2C(=O)O (centres undefined)
inactive: Potency [4] | Potency [5] | Potency [7] | Potency (Papain (Carica papaya)) | Potency [8] | Potency [9]

Cc1nc2n(c(=O)c1CCN1CCC(c3noc4cc(F)ccc34)CC1)CCCC2
inactive: Potency [4] | Potency [5] | Potency [7] | Potency [8] | Potency [9]
active: Potency [6] 2.75 µM

Oc1ccc(OCc2ccccc2)cc1
active: Potency [6] 15.5 µM
inactive and 4.68 µM (active): Potency [9]
inactive and 2.63 µM (active): Potency [8]
inactive: Potency [4] | Potency [5]

COC(=O)[C@H](Cc1ccccc1)NC(=O)[C@@H](N)CC(=O)O (H-Asp-Phe-OMe)
inactive: Potency [4] | Potency [5] | Potency [6] | Potency [7] | Potency [8] | Potency [9]

Cc1ncc([N+](=O)[O-])n1CC(C)O (centres undefined)
inactive: Potency [4] | Potency [5] | Potency [6] | Potency [7] | Potency [8] | Potency [9]

c1ccc2[nH]c(-c3cscn3)nc2c1
inactive and 13.2 µM (active): Potency [9]
inactive: Potency [4] | Potency [5] | Potency [7] | Potency [8]

COc1cc2c(N3CCN(C(=O)Nc4ccc(OC(C)C)cc4)CC3)ncnc2cc1OCCCN1CCCCC1
active: Potency [6] 12.3 µM | Potency [8] 18.8 µM and 25.8 µM and 16.6 µM | Potency [9] 13.3 µM and 23 µM and 16.6 µM
inactive: Potency [4] | Potency [5] | Potency [7]

CC(C)c1ccc2oc3nc(N)c(C(=O)O)cc3c(=O)c2c1
inactive: Potency [4] | Potency [5] | Potency [8] | Potency [9]
active: Potency [6] 13.8 µM | Potency [7] 13.8 µM

COCCCN1CCC(NC(=O)c2cc(Cl)c(N)c3c2OCC3)CC1
active: Potency [6] 3.47 µM | Potency [7] 2.45 µM
inactive: Potency [4] | Potency [5] | Potency [8] | Potency [9]

CC(C)[C@H](N)C(=O)OCCOCn1cnc2c(=O)[nH]c(N)nc21
inactive: Potency [4] | Potency [5] | Potency [6] | Potency [7] | Potency [8] | Potency [9]

CC(C)C[C@H](NC(=O)[C@H](Cc1ccccc1)NC(=O)c1cnccn1)B(O)O
inactive: Potency [4] | Potency [5] | Potency [6] | Potency [7]
active: Potency [8] 3.8 nM and 5.2 nM and 26.3 nM | Potency [9] 3.8 nM and 6.5 nM and 18.6 nM

CC[C@]1(O)C[C@H]2CN(CCc3c([nH]c4ccccc34)[C@@](C(=O)OC)(c3cc4c(cc3OC)N(C=O)[C@H]3[C@@](O)(C(=O)OC)[C@H](OC(C)=O)[C@]5(CC)C=CCN6CC[C@]43[C@@H]65)C2)C1
active: Potency [8] 7.5 nM and 59 nM | Potency [9] 6.7 nM and 29.5 nM
inactive: Potency [4] | Potency [5] | Potency [7]

Cc1cc2cc3c(C)cc(=O)oc3c(C)c2o1
inactive: Potency [4] | Potency [5] | Potency [6] | Potency [7] | Potency [8] | Potency [9]

N=C(N=C(N)N)N1CCOCC1
inactive: Potency [4] | Potency [5] | Potency [6] | Potency [7] | Potency [8] | Potency [9]

Nc1ncn([C@H]2C[C@H](O)[C@@H](CO)O2)c(=O)n1
inactive: Potency [4] | Potency [5] | Potency [6] | Potency [7]
active: Potency [8] 266 nM and 742 nM | Potency [9] 133 nM and 1.18 µM

Cc1ccc(Nc2nccc(N(C)c3ccc4c(C)n(C)nc4c3)n2)cc1S(N)(=O)=O
0%: activity change, negative = inhibition [11]
inactive: Potency [4] | Potency [5]
-4.72%: activity [10]
-0.226%: activity [12]
active: Potency [7] 15.5 µM | Potency [8] 5.31 µM and 1.83 µM and 4.17 µM | Potency [9] 9.44 µM and 4.68 µM
